# In PubChem BioAssay (NCATS):
# Records with an inconclusive call do not appear. A call without a number means that no potency is given here. Unmarked numbers belong to inactive results. Activity calls are given as the source filed them. Calls come from the whole dose curve; as a rule, active = well fitted inhibition curve with a large enough effect; inconclusive = small, poorly fitted or top-dose-only effect; inactive = flat fitted curve, though single readings scatter.
# Columns and labels:
# [1] = target: Calcium and integrin-binding protein 1 (Homo sapiens) (UniProt Q99828); assay: Primary qHTS for Identification of Calcium Integrin Binding Protein 1 (CIB1) Competitor (AID 1508620);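 note: GST tagged CIB1 binding a fluorescein labelled alphaIIb integrin peptide tracer; top concentration of the series differs between compounds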
# How it was run: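 Fluorescence polarization competition: CIB1-GST (1 uM final) preincubated with compound 15 min at room temperature, then FITC-labeled alphaIIb peptide (100 nM final) added for another 15 min. Polarization read at Ex 480/Em 540.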
# [2] = Primary qHTS for inhibitors of nuclear receptor binding SET domain protein 2 (NSD2) in an isogenic RCH-ACV NSD2 p.E1099K mutant (9B) (AID 1645876); note: nearly all actives have a fitted effect of over 70% in size; note: potency is the fitted concentration of half-maximal effect
# Calcium and integrin-binding protein 1 (Homo sapiens), sequence (Q99828 whole entry, looked up): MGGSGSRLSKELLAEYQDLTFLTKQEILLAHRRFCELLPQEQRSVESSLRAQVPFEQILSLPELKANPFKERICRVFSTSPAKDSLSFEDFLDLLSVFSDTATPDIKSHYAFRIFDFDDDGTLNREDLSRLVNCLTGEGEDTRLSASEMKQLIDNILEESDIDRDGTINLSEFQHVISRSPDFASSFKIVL
SMILES,Potency [1],Potency [2],"activity change, negative = viability loss [2]","activity change, negative = inhibition [1]"
O=C(OC[C@H]1O[C@H](O[C@]2(CO)O[C@H](CO)[C@@H](O)[C@@H]2O)[C@H](O)[C@@H](O)[C@@H]1O)c1ccccc1,inactive,inactive,–,–
CC(=O)SCC(=O)c1ccc(NS(=O)(=O)c2ccc(OCCCN(C)C)cc2)nc1,inactive,1.29 µM (active),–,–
COCC1OC(OC(C)(C)C2CCC3(C)C=C(C4CCC5C4(C)CC(O)C4OC(C(C)(C)OC6OC(CO)C(O)C(O)C6NC(C)=O)CCC45C)CCC3O2)C(NC(C)=O)C(O)C1O (configuration not stated),inactive,–,1.46% [at 9.23 µM],–
O=C(O)/C=C/c1ccc(O)c(O[C@@H]2O[C@H](CO)[C@@H](O)[C@H](O)[C@H]2O)c1,inactive,inactive,–,–
CC(C)=CCC[C@](C)(O)[C@H]1CC[C@]2(C)[C@@H]1[C@H](O)CC1[C@@]3(C)CC[C@H](O)C(C)(C)C3[C@@H](O[C@@H]3O[C@H](CO)[C@@H](O)[C@H](O)[C@H]3O[C@@H]3OC[C@@H](O)[C@H](O)[C@H]3O)C[C@]12C (some centres not stated),inactive,inactive,–,–
CC/C=C\CC1C(=O)C=CC1(CCCCCCCC(=O)O)OC(C)=O (configuration not stated),inactive,inactive,–,–
C[C@@H]1CC[C@]2(C(=O)O)CC[C@]3(C)C(=CCC4[C@@]5(C)C[C@@H](O)[C@H](O)[C@@](C)(CO)C5CC[C@]43C)C2[C@]1(C)O (some centres not stated),inactive,inactive,–,–
CC(C)C(C#N)O[C@@H]1O[C@H](CO[C@@H]2O[C@@H](C)[C@H](O)[C@@H](O)[C@H]2O)[C@@H](O)[C@H](O)[C@H]1O (some centres not stated),inactive,inactive,–,–
NC(=O)[C@H]1CCS[C@@H]2C[C@]3(CCCN3C(=O)Cc3ccc(NC(=O)COc4ccc(Cl)cc4Cl)cc3)C(=O)N12,inactive,7.42 µM (active),–,–
C[C@@]12C[C@]3(O)O[C@H](O1)[C@]1(COC(=O)c4ccccc4)[C@H]3C[C@@]12O[C@@H]1O[C@H](CO)[C@@H](O)[C@H](O)[C@H]1O,inactive,inactive,–,–
CC(=O)OC1CC2C3(C)CCC(OC(=O)CC(=O)O)C(C)(C)C3CCC2(C)C2(C)CCC(C3(C)CCC(=O)O3)C12 (configuration not stated),inactive,inactive,–,–
CC1(C)CC[C@]2(C(=O)O[C@@H]3O[C@H](CO)[C@@H](O)[C@H](O)[C@H]3O)CC[C@]3(C)C(=CCC4[C@@]5(C)CC[C@H](O[C@@H]6O[C@H](C(=O)O)[C@@H](O)[C@H](O)[C@H]6O)[C@@](C)(CO)C5CC[C@]43C)C2C1 (some centres not stated),inactive,–,3.1% [at 9.23 µM],–
C=CC1(C)C=C2CCC3C(C)(C)C(O[C@@H]4O[C@@H](CO)[C@H](O)[C@H]4O)CCC3(C)C2CC1O[C@@H]1O[C@H](C)[C@H](O)[C@H](O)[C@H]1O (some centres not stated),inactive,inactive,–,–
CO[C@H]1C[C@@H]2CC[C@@H](C)[C@@](O)(O2)C(=O)C(=O)N2CCCC[C@H]2C(=O)O[C@H]([C@H](C)C[C@@H]2CC[C@@H](OP(C)(C)=O)[C@H](OC)C2)CC(=O)[C@H](C)/C=C(\C)[C@@H](O)[C@@H](OC)C(=O)[C@H](C)C[C@H](C)/C=C/C=C/C=C/1C,inactive,0.0118 µM (active),–,–
OC[C@H]1O[C@@H](O[C@H]2[C@H](OCc3ccccc3)O[C@H](CO[C@@H]3OC[C@@H](O)[C@H](O)[C@H]3O)[C@@H](O)[C@@H]2O)[C@H](O)[C@@H](O)[C@@H]1O,inactive,inactive,–,–
COC1C(CO)OC(n2cnc3c(=O)[nH]cnc32)C1O (configuration not stated),inactive,inactive,–,–
C=C(C)C(=O)O[C@H]1CC2=CC(C/C(C)=C\[C@H]3OC(=O)C(=C)[C@H]13)OC2=O (some centres not stated),inactive,5.05 µM (active),–,–
C[C@@H]1O[C@@H](O[C@@H]2[C@@H](O)[C@H](O[C@H]3[C@H](O[C@H]4CC[C@@]5(C)C(CC[C@]6(C)C5CC=C5[C@@H]7CC(C)(C)CC[C@]7(C(=O)O[C@@H]7O[C@H](CO)[C@@H](O)[C@H](O)[C@H]7O[C@@H]7O[C@@H](C)[C@H](O[C@@H]8O[C@@H](C)[C@H](O)[C@@H](O)[C@H]8O)[C@@H](O)[C@H]7O)CC[C@]56C)[C@@]4(C)CO)O[C@H](C(=O)O)[C@@H](O)[C@@H]3O)O[C@H](CO)[C@H]2O)[C@H](O)[C@H](O)[C@H]1O (some centres not stated),–,–,-0.268% [at 9.23 µM],4.5% [at 12.4 µM]
CCCCC1CCN(CCCC(=O)c2ccccc2C)CC1,inactive,20.5 µM (active),–,–
C=C1C(=O)O[C@@H]2[C@H]1CCC(C)=C1CCC(=O)O[C@]12C,inactive,9.16 µM (active),–,–
COC(=O)Cc1cc2c(c([N+](=O)[O-])c1)N(C(=O)CC[C@H](N)C(=O)O)CC2,inactive,inactive,–,–

SMILES,Potency [1],Potency [2],"activity change, negative = viability loss [2]","activity change, negative = inhibition [1]"
CC1OC(OC2C(OC3C(O[C@H]4CC[C@@]5(C)C(CC[C@]6(C)C5C(=O)C=C5C7CC(C)(C)CC(O)[C@]7(C)CC[C@]56C)C4(C)C)OC(C(=O)O)C(O)C3O)OCC(O)C2O)C(O)C(O)C1O (some centres not stated),inactive,–,-6.05% [at 9.23 µM],–
OC[C@H]1O[C@@H](OC(CCCCc2ccc(O)cc2)CCc2ccc(O)cc2)[C@H](O)[C@@H](O)[C@@H]1O (some centres not stated),inactive,inactive,–,–
CC1(C)CC[C@]2(CO[C@@H]3O[C@H](CO)[C@@H](O)[C@H](O)[C@H]3O)[C@@H](O)C[C@]3(C)C(=CCC4[C@@]5(C)CC[C@H](O[C@@H]6O[C@H](CO[C@@H]7O[C@H](CO[C@@H]8OC[C@@H](O)[C@H](O)[C@H]8O)[C@@H](O)[C@H](O)[C@H]7O)[C@@H](O)[C@H](O)[C@H]6O)C(C)(C)C5CC[C@]43C)[C@@H]2C1 (some centres not stated),inactive,–,-11.3% [at 9.23 µM],–
CC(C)=CCC/C(C)=C/CO[C@@H]1O[C@H](CO)[C@@H](O)[C@H](O)[C@H]1O,inactive,inactive,–,–
C=C(C(=O)O)C1CCC2(C)CCC(O)C(C)(O)C2C1 (configuration not stated),inactive,inactive,–,–
COc1c2c(c(C)c3c1C(=O)OC3)OC1(C)CC(O)C34OC(OC)(OC3(C)C)C(O)CC4(C)C1C2 (configuration not stated),inactive,inactive,–,–
CC(C)=CCC[C@](C)(O[C@@H]1O[C@H](CO[C@@H]2O[C@H](CO)[C@@H](O)[C@H](O)[C@H]2O)[C@@H](O)[C@H](O)[C@H]1O)C1CC[C@]2(C)[C@@H]1[C@H](O)CC1[C@@]3(C)CC[C@H](O[C@@H]4O[C@H](CO)[C@@H](O)[C@H](O)[C@H]4O[C@@H]4O[C@H](CO)[C@@H](O)[C@H](O)[C@H]4O)C(C)(C)[C@@H]3CC[C@]12C (some centres not stated),inactive,–,-10.6% [at 9.23 µM],–
C[C@H]1CC[C@@]2(OC1)O[C@H]1CC3C4CC[C@H]5C[C@@H](O)[C@H](O)C[C@]5(C)C4=CC(=O)[C@]3(C)[C@H]1[C@@H]2C (some centres not stated),inactive,inactive,–,–
OC[C@H]1O[C@@H](OCCc2ccccc2)[C@H](O[C@@H]2OC[C@](O)(CO)[C@H]2O)[C@@H](O)[C@@H]1O,inactive,inactive,–,–
OCCc1ccc(O[C@@H]2O[C@H](CO)[C@@H](O)[C@H](O)[C@H]2O)cc1,inactive,inactive,–,–
C=C1OC2CC(C(=O)O)C=CC2NC1=O (configuration not stated),inactive,inactive,–,–
CN(C)c1ccc2c(c1)OC(N)=C(C#N)C2c1cccc(C(F)(F)F)c1 (configuration not stated),inactive,0.817 µM (active),–,–
C[C@@H]1C[C@@H]([C@@H](O)C(C)(C)O)O[C@H]2C[C@@]3(C)C(=C12)C[C@H](O)[C@H]1[C@@]2(C)CCC(=O)C(C)(C)C2CC[C@@]13C (some centres not stated),inactive,inactive,–,–
C[C@@H]1[C@H]2[C@H](O[C@@H]3O[C@H](CO)[C@@H](O)[C@H](O)[C@H]3O)OC=C(C(=O)O)[C@H]2C[C@@H]1O,inactive,inactive,–,–
N#Cc1cc(F)cc(-c2nc(-c3ccccn3)no2)c1,inactive,inactive,–,–
CC(C)(O[C@@H]1O[C@H](CO)[C@@H](O)[C@H](O)[C@H]1O)C(OC(=O)/C=C\c1ccc(O)cc1)C(=O)OCc1ccc(O[C@@H]2O[C@H](CO)[C@@H](O)[C@H](O)[C@H]2O)cc1 (some centres not stated),inactive,inactive,–,–
COc1cc(C(=O)O)ccc1OC1OC(CO)C(O)C(O)C1O (configuration not stated),inactive,inactive,–,–
CC(C)C(=O)OC[C@H]1O[C@H](O[C@H]2O[C@H](CO)[C@@H](O)[C@H](O)[C@H]2O)[C@H](O)[C@@H](O)[C@@H]1O,inactive,inactive,–,–
COC(=O)c1cc(OC)cc(OC)c1C(=O)c1c(OC)cc2c(c1O)C1CCCC(C)(O2)O1 (configuration not stated),inactive,inactive,–,–
CCn1cc(NC(=S)Nc2cc(Cl)ccc2OC)c(C(N)=O)n1,inactive,inactive,–,–
